Results filed as inconclusive are left out. Unmarked numbers belong to inactive results. Calls of active or inactive are those of the source. Calls follow the shape of the dose curve; as a rule, active = well fitted inhibition curve with a large enough effect; inconclusive = small, poorly fitted or top-dose-only effect; inactive = flat fitted curve, though single readings scatter. Numbered stars: 1 amine (or outer) side, 2 acyl side, 3 side chain; on linkers, the order of the positions; unused ones are H or OH. Bridge positions count the residues as written; N and C are the ends. Square brackets hold non-standard residues; d marks the D form. Peptide text beside a SMILES is read from it. I, II: the chains in the order shown. Actinocin(9to1) = Cc1c2oc3c(C)ccc(C(=O)[*:1])c3nc-2c(C(=O)[*:2])c(N)c1=O; NMeV = CN[C@H](C(=O)O)C(C)C; Sar = CNCC(=O)O
Key:
[1] = qHTS profiling for inhibitors of Plasmodium falciparum proliferation (AID 504749); also: nearly all actives have a fitted effect of over 60% in size;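 as to activity, negative = inhibition: 0% = DMSO vehicle and full inhibition = artemisinin control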; conditions: P. falciparum in erythrocytes, SYBR Green DNA, 72 h
In short: (§1)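 Three-day growth assay of blood-stage parasites in erythrocytes (0.3% parasitemia, 2.5% hematocrit) at 37 C, 5% CO2, quantified by SYBR Green DNA staining after overnight detergent lysis.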

3D7 = test: as above; conditions: P. falciparum in erythrocytes, SYBR Green DNA, 72 h; series mostly up to 28.7 µM
In short: as §1

7G8 = test: as above; conditions: P. falciparum in erythrocytes, SYBR Green DNA, 72 h; series mostly up to 28.7 µM
In short: as §1

AA1029 = test: as above; conditions: P. falciparum in erythrocytes, SYBR Green DNA, 72 h; series mostly up to 28.7 µM
In short: as §1

[2] = at 28.7 µM (top of the series), parasite line A
[3] = at 28.7 µM (top of the series), parasite line B
[4] = at 12.8 µM (top of the series), parasite line A
[5] = at 12.8 µM (top of the series), parasite line B
Potency is read from the fitted curve at half-maximal effect.

## O=C(O)CNC(=O)c1ccccc1
[1]; [2]
  activity, negative = inhibition: -0.717%
[1]; [3]
  activity, negative = inhibition: 10.3%
3D7
  Potency: inactive
7G8
  Potency: inactive
AA1029
  Potency: inactive

## CCOC(=O)OC(C)OC1=C(C(=O)Nc2ccccn2)N(C)S(=O)(=O)c2ccccc21 (stereo not given)
[1]; [2]
  activity, negative = inhibition: 3.03%
[1]; [3]
  activity, negative = inhibition: 19.4%
3D7
  Potency: inactive
7G8
  Potency: inactive
AA1029
  Potency: inactive

## NC(=O)C(=O)N/N=C/c1ccc([N+](=O)[O-])o1
[1]; [2]
  activity, negative = inhibition: -26.1%
[1]; [3]
  activity, negative = inhibition: -11.4%
3D7
  Potency: inactive
7G8
  Potency: inactive
AA1029
  Potency: inactive

## CC(=O)OCC(=O)NCCCOc1cccc(CN2CCCCC2)c1
[1]; [2]
  activity, negative = inhibition: 16.5%
[1]; [3]
  activity, negative = inhibition: 8.13%
3D7
  Potency: inactive
7G8
  Potency: inactive
AA1029
  Potency: inactive

## OC(CCN1CCCCC1)(c1ccccc1)c1ccccc1
[1]; [2]
  activity, negative = inhibition: 0.409%
[1]; [3]
  activity, negative = inhibition: -16.8%
3D7
  Potency: inactive
7G8
  Potency: 11200 nM (active)
AA1029
  Potency: 7940 nM (active)

## Cc1c(C(C)C)c(=O)n(-c2ccccc2)n1C
[1]; [2]
  activity, negative = inhibition: 5.32%
[1]; [3]
  activity, negative = inhibition: 0.527%
3D7
  Potency: inactive
7G8
  Potency: inactive
AA1029
  Potency: inactive

## Cc1c2oc3c(C)ccc(C(=O)N[C@@H]4C(=O)N[C@H](C(C)C)C(=O)N5CCC[C@H]5C(=O)N(C)CC(=O)N(C)[C@@H](C(C)C)C(=O)O[C@@H]4C)c3nc-2c(C(=O)N[C@@H]2C(=O)N[C@H](C(C)C)C(=O)N3CCC[C@H]3C(=O)N(C)CC(=O)N(C)[C@@H](C(C)C)C(=O)O[C@@H]2C)c(N)c1=O (I: T[dV]P[Sar][NMeV] / II: T[dV]P[Sar][NMeV]; ester I:1-I:C, II:1-II:C; linker I:N-II:N via Actinocin(9to1))
[1]; parasite line A
  Potency: 3.5 nM (active)
[1]; parasite line B
  Potency: 6.3 nM (active)
3D7
  Potency: 5.6 nM (active)
7G8
  Potency: 1.3 nM (active)
AA1029
  Potency: 4.5 nM (active)

## CC(=O)Oc1ccc(C(c2ccc(OC(C)=O)cc2)c2ccccn2)cc1
[1]; [2]
  activity, negative = inhibition: 0.325%
[1]; [3]
  activity, negative = inhibition: 3.02%
3D7
  Potency: inactive
7G8
  Potency: inactive
AA1029
  Potency: inactive

## COc1cc(C(=S)N2CCOCC2)cc(OC)c1OC
[1]; [2]
  activity, negative = inhibition: 7.95%
[1]; [3]
  activity, negative = inhibition: 9.84%
3D7
  Potency: inactive
7G8
  Potency: inactive
AA1029
  Potency: inactive

## CC1(C)CCC(NC(=O)[C@@H](N)CCC(=O)O)CC1
[1]; [2]
  activity, negative = inhibition: 2.48%
[1]; [3]
  activity, negative = inhibition: 10.3%
3D7
  Potency: inactive
7G8
  Potency: inactive
AA1029
  Potency: inactive

## Cc1cc(N)c2cc(NC(=O)Nc3ccc4nc(C)cc(N)c4c3)ccc2n1
[1]; parasite line A
  Potency: 8910 nM (active)
[1]; parasite line B
  Potency: 11200 nM (active)
3D7
  Potency: 7080 nM (active)
7G8
  Potency: 2240 nM (active)
AA1029
  Potency: 14100 nM (active)

## O=C1c2ccccc2C(=O)C1c1ccccc1
[1]; [4]
  activity, negative = inhibition: 17.2%
[1]; [5]
  activity, negative = inhibition: 11.5%
3D7
  Potency: inactive
7G8
  Potency: inactive
AA1029
  Potency: inactive

## NC(CO)(CO)CO
[1]; [2]
  activity, negative = inhibition: 6.7%
[1]; [3]
  activity, negative = inhibition: -0.553%
3D7
  Potency: inactive
7G8
  Potency: inactive
AA1029
  Potency: inactive

## C[N+]1(CCCCC[N+]2(C)CCCC2)CCCC1
[1]; [2]
  activity, negative = inhibition: 2.83%
[1]; [3]
  activity, negative = inhibition: 3.44%
3D7
  Potency: inactive
7G8
  Potency: inactive
AA1029
  Potency: inactive

## CCCCCCC[N+](CC)(CC)CCCCc1ccc(Cl)cc1
[1]; parasite line A
  Potency: 1780 nM (active)
[1]; parasite line B
  Potency: 2240 nM (active)
3D7
  Potency: 1410 nM (active)
7G8
  Potency: 631 nM (active)
AA1029
  Potency: 2000 nM (active)

## NCCC(O)(P(=O)(O)O)P(=O)(O)O
[1]; [2]
  activity, negative = inhibition: 4.48%
[1]; [3]
  activity, negative = inhibition: -11.5%
3D7
  Potency: inactive
7G8
  Potency: inactive
AA1029
  Potency: inactive

## O=C(O)CCCCC(=O)O
[1]; [2]
  activity, negative = inhibition: -0.183%
[1]; [3]
  activity, negative = inhibition: 5.83%
3D7
  Potency: inactive
7G8
  Potency: inactive
AA1029
  Potency: inactive

## CCCCCCc1ccc(O)cc1O
[1]; [2]
  activity, negative = inhibition: 6.34%
[1]; [3]
  activity, negative = inhibition: 12.1%
3D7
  Potency: inactive
7G8
  Potency: inactive
AA1029
  Potency: inactive

## CCC(=O)c1c(O)cc(O)cc1O
[1]; [2]
  activity, negative = inhibition: -1.33%
[1]; [3]
  activity, negative = inhibition: 0.647%
3D7
  Potency: inactive
7G8
  Potency: inactive
AA1029
  Potency: inactive

## Cc1c(F)c(N2CCNC(C)C2)cc2c1c(=O)c(C(=O)O)cn2C1CC1 (stereo not given)
[1]; [2]
  activity, negative = inhibition: 8.42%
[1]; [3]
  activity, negative = inhibition: 6.98%
3D7
  Potency: inactive
7G8
  Potency: inactive
AA1029
  Potency: inactive

## CN1C2CCC1CC(OC(=O)c1c[nH]c3ccccc13)C2 (stereo not given)
[1]; [2]
  activity, negative = inhibition: 9.99%
[1]; [3]
  activity, negative = inhibition: 3.24%
3D7
  Potency: inactive
7G8
  Potency: 10000 nM (active)
AA1029
  Potency: inactive

## COc1c2occc2c(OC)c2c(=O)cc(C)oc12
[1]; [4]
  activity, negative = inhibition: 5.55%
[1]; [5]
  activity, negative = inhibition: 4.52%
3D7
  Potency: inactive
7G8
  Potency: inactive
AA1029
  Potency: inactive

## Cc1c(C)n(CCN(C)C)c2ccc(C(=O)OCCN(C)C)cc12
[1]; [2]
  activity, negative = inhibition: -7.71%
[1]; [3]
  activity, negative = inhibition: -8.88%
3D7
  Potency: inactive
7G8
  Potency: 8910 nM (active)
AA1029
  Potency: inactive

## Cc1ncc(CSSCc2cnc(C)c(O)c2CO)c(CO)c1O
[1]; [2]
  activity, negative = inhibition: 0.466%
[1]; [3]
  activity, negative = inhibition: -3.16%
3D7
  Potency: inactive
7G8
  Potency: inactive
AA1029
  Potency: inactive
